The results in this text go back to PubChem BioAssay.

Each structure is given as a SMILES string. Activity calls are given as the source filed them. Unless noted, how the calls were made is not given here.

Experiment [1] can be described thus: anti-His antibody binders, primary screen, artefact control for SMM control protein annotation, biochemical, small-molecule microarray, 635 nm fluorescence (AID 1128).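 Further: score merges feature fluorescence with signal-to-noise for each printed compound spot.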 The settings on record: anti-His Alexa647 antibody binding, higher = more signal.
Experiment [2] has as its system Human papillomavirus type 1a E7 protein (residues 1-88). Description: HPV1a E7 small-molecule binders, primary screen, biochemical, small-molecule microarray, residues 1-88, 635 nm (AID 1129). The settings on record: small-molecule microarray binding, fluorescence 635 nm; higher = more signal.
Experiment [3] has as its target Focal adhesion kinase 1 (Homo sapiens) (UniProt Q05397). Nature of the experiment: small-molecule microarray binders of FAK, primary screen, biochemical, 635/667 nm fluorescence, BSA, DTT (AID 1130).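 Further: composite of spot emission at 667 nm and signal to noise over triplicate slides.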 Particulars: PTK2 binding, 635 nm fluorescence, higher = more signal.
The subject of experiment [4] is Fibrinogen (Alexa647-labelled). Description: fibrinogen binders on compound microarrays, profiling panel, artefact control for SMM control-protein annotation, biochemical, small-molecule microarray, 635/667 nm fluorescence (AID 1131).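 Further: z-score merges 667 nm fluorescence with per-spot signal-to-noise over triplicate slides.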 The settings on record: fibrinogen-A647 binding fluorescence, higher = more signal.
Experiment [5] concerns the target Follistatin (Homo sapiens) (UniProt P19883). Description: follistatin binders on small-molecule microarrays, primary screen, biochemical, small-molecule microarray, 635/667 nm fluorescence (AID 1132). Particulars: FST binding, 635 nm fluorescence, higher = more signal.
Experiment [6] addresses Fibroblast growth factor 2 (Homo sapiens) (UniProt P09038). Description: FGF2 binders on small-molecule microarrays, primary screen, biochemical, small-molecule microarray, 635/667 nm fluorescence (AID 1133). Particulars: small-molecule microarray binding, FGF2, fluorescence 635/667; higher = more signal.
A short description of experiment [7]: mitochondrial membrane potential change in A549 cells, profiling panel, cell-based, JC-1 fluorescence, basal, 24 h, 100 nL (AID 1138).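 Further: A549 lung adenocarcinoma cells under basal conditions with no added stimulus; test concentration not given here.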 Particulars: higher = more signal.
The subject of the next experiment is Lefty1. Description: Lefty1 binders on small-molecule microarrays, primary screen, biochemical, small-molecule microarray, 635/667 nm fluorescence (AID 1139). Particulars: small-molecule microarray binding, fluorescence 635/667; higher = more signal.
The test system of experiment [8] is wheat germ agglutinin (Triticum aestivum), Alexa647-labelled. Description: wheat germ agglutinin binders on compound microarrays, profiling panel, artefact control for SMM control-protein annotation, biochemical, small-molecule microarray, 635/667 nm fluorescence (AID 1140).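 Further: score merges 667 nm feature emission with signal to noise over triplicate slides.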 The settings on record: WGA-A647 binding, 635 nm fluorescence, higher = more signal.
Experiment [9] has as its target Luciferin 4-monooxygenase (Photinus pyralis) (UniProt P08659). Description: firefly luciferase enzyme inhibitors, primary screen, biochemical, luminescence, purified enzyme, 2006 set (AID 1141).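 Further: cell-free assay with purified firefly luciferase at 100 ng per well in PBS; test concentration not given here.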 The settings on record: SteadyGlo luminescence, 30 min, higher = more signal, called active from +8 up or from −8 down.
Experiment [10] deals with Wnt5a (protein binding on small-molecule microarray). Description: Wnt5a binders on small-molecule microarray, primary screen, biophysical, 635/667 nm fluorescence (AID 1142).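 Further: fluorescence read at 667 nm with signal to noise per printed feature.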 The settings on record: 635 nm fluorescence, higher = more signal.
Experiment [11] in a line: cell viability in Huh7 cells, primary screen, cytotoxicity control for HCV replication inhibitor project, CellTiter-Glo luminescence, basal, 48 h (AID 1143).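 Further: Huh7 hepatoma cells carrying a hepatitis C replication reporter with no stimulus; test concentration not given here.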 The settings on record: Huh7 HCV replicon, higher = more signal, called active from +8 up or from −8 down. (In ATP-based viability assays light output follows the ATP content of the culture.)
The nature of experiment [12]: P. aeruginosa biofilm formation inhibitors, primary screen, PAO1 strain, BacTiter-Glo luminescence, LB-PBS (AID 1144). Particulars: 12 h, higher = more signal.
A short description of experiment [13]: CREB reporter modulators without forskolin, primary screen, cell-based, PC12, CRE-LacZ reporter, unstimulated (AID 1145). Particulars: no forskolin, luminescence, 4.5 h, higher = more signal, called active from +8 up or from −8 down.
Experiment [14] in a line: CREB reporter modulators under forskolin, primary screen, cell-based, PC12, CRE-LacZ reporter, forskolin-stimulated (AID 1146).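 Further: PC12 cells with 6xCRE LacZ reporter stimulated by forskolin 10 µM; beta-galactosidase reporter signal reflecting CREB driven transcription.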 The settings on record: luminescence, 4.5 h, higher = more signal, called active from +8 up or from −8 down.
Experiment [15] concerns the target Streptavidin (Streptomyces avidinii) (UniProt P22629). Description: streptavidin binders on small-molecule microarray, primary screen, artefact control for SMM compound annotation, biophysical, 635/667 nm fluorescence (AID 1147).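 Further: signal reflects streptavidin binding to arrayed compounds as a control protein.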 The settings on record: streptavidin binding, higher = more signal.
A short description of experiment [16]: small-molecule binders of probe aInhba, primary screen, biochemical, small-molecule microarray, 635/667 nm fluorescence (AID 1148).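 Further: score merges 667nm spot fluorescence with signal-to-noise for antibody binding to printed compounds.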 The settings on record: higher = more signal.
Experiment [17] deals with Torsin-1A (Homo sapiens) (UniProt O14656). Nature of the experiment: torsin A binders from cell lysate, primary screen, small-molecule microarray, wild-type, 635/667 nm (AID 1149). The settings on record: COS7 hTOR1A-WT lysate, 635 nm fluorescence, higher = more signal.
For experiment [18] the target is unchanged. Nature of the experiment: small-molecule binders of mutant TOR1A in lysate, primary screen, cell lysate, small-molecule microarray, COS7 lysate, 635/667 nm fluorescence (AID 1150).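 Further: score pools 667 nm emission and signal to noise measuring lysate protein binding.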 Particulars: COS7 hTOR1A mutant lysate, 635 nm fluorescence, higher = more signal.
Experiment [19] has as its system Sonic hedgehog protein (Shh). Nature of the experiment: small-molecule binders of Shh protein, primary screen, biochemical, small-molecule microarray, 635/667 nm fluorescence (AID 1151).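 Further: Shh protein binding to compounds spotted on small-molecule microarray slides; score combines spot fluorescence intensity with signal-to-noise across triplicate slides.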 The settings on record: small-molecule microarray binding, 635 nm fluorescence; higher = more signal.

Sequence of Fibroblast growth factor 2 (Homo sapiens) (P09038 whole entry, looked up): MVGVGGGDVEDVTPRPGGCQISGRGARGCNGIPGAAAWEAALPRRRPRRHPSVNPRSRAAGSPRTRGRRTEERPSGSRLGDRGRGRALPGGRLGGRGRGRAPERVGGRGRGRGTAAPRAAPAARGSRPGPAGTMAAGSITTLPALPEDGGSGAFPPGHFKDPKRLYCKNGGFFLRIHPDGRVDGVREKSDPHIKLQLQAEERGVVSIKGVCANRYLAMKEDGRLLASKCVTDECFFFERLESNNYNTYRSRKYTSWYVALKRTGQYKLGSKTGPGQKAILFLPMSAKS
Sequence of Focal adhesion kinase 1 (Homo sapiens) (Q05397 whole entry, looked up): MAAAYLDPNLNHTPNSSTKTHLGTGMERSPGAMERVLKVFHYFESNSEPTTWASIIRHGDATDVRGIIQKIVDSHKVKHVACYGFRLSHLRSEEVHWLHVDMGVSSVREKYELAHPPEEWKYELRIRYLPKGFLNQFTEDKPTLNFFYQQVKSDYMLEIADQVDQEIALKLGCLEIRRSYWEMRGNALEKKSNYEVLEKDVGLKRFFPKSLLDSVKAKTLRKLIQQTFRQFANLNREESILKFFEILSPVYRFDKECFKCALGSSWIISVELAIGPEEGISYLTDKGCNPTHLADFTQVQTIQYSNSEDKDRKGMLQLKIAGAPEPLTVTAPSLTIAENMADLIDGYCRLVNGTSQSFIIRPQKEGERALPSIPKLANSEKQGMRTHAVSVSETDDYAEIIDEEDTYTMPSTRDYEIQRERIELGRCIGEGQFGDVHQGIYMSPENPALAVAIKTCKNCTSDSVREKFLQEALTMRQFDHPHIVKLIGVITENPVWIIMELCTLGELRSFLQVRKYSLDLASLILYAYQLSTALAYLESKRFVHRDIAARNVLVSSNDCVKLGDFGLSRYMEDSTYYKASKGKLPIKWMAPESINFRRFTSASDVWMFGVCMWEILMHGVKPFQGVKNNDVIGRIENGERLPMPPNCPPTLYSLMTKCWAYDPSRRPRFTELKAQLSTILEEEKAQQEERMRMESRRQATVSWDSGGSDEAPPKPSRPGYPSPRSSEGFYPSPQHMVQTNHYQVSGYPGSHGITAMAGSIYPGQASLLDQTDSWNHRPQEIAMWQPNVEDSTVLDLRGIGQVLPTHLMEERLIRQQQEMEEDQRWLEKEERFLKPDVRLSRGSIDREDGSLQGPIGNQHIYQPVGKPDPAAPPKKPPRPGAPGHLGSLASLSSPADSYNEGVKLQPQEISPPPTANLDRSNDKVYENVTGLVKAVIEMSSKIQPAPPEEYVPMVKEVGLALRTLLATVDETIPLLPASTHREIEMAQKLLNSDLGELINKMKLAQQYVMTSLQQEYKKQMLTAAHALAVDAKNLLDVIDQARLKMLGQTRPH
Sequence of Torsin-1A (Homo sapiens) (O14656 whole entry, looked up): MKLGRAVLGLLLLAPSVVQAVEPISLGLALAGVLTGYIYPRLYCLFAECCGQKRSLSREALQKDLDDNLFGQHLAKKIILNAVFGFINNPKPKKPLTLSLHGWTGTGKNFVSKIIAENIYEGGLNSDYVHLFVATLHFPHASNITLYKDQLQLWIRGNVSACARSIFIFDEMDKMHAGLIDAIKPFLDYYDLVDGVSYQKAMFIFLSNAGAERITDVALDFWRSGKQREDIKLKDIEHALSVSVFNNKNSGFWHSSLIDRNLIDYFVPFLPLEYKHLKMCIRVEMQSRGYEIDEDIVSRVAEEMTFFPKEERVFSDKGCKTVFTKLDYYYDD
Sequence of Follistatin (Homo sapiens) (P19883 whole entry, looked up): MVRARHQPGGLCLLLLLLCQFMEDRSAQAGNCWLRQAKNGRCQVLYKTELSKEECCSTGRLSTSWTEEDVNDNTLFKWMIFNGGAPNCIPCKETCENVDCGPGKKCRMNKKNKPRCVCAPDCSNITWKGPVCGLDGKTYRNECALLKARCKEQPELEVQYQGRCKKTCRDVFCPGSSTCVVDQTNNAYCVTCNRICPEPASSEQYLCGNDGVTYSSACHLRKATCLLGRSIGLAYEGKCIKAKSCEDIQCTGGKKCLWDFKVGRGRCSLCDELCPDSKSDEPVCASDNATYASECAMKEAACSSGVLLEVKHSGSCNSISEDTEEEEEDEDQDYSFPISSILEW
Sequence of Luciferin 4-monooxygenase (Photinus pyralis) (P08659 whole entry, looked up): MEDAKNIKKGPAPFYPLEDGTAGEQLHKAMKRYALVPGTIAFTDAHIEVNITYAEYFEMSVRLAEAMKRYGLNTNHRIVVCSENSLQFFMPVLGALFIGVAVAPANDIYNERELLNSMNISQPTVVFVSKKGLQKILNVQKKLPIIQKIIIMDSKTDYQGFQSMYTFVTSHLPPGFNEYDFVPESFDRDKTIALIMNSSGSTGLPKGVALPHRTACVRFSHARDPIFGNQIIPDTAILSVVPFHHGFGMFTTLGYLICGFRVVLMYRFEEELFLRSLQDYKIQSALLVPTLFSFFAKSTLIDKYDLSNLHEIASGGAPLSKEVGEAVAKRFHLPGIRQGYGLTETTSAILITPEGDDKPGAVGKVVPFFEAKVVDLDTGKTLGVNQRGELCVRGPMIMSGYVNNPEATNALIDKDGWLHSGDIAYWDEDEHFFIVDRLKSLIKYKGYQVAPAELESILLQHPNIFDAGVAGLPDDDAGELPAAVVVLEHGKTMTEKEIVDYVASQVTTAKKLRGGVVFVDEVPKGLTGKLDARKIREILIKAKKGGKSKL
Sequence of Streptavidin (Streptomyces avidinii) (P22629 whole entry, looked up): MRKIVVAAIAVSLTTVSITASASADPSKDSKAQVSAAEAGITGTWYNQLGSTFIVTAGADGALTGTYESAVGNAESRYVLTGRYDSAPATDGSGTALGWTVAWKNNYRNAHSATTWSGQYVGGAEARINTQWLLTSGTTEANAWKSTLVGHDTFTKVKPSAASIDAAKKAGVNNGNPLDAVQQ

In the case of `C[C@@H](c1ccccc1)N1C(=O)[C@H]2[C@H]3[C@H](O)[C@H](O)CC(=O)[C@H]3CC[C@H]2C1=O`, the composite z-score in experiment [1] was 0.335; in experiment [2], 0.654; in [3], 0.336; in [4], 0.747; in experiment [5], 0.213; in experiment [6], 0.284. For the same molecule, the composite z-score in the experiment on Lefty1 is 0.134; in experiment [8], 0.0458; in experiment [10], 0.0027; in experiment [15] it was 0.182; in experiment [16], -0.145; in the experiment with Torsin-1A (Homo sapiens) [17], 0.0683. For the same molecule, the composite z-score came out at 0.452 with Torsin-1A (Homo sapiens) [18] and 0.374 in experiment [19]. The z-score in experiment [7] was 0.911; in experiment [9], -1.36 (inactive); in experiment [11], -0.273 (inactive); in [12], 0.257 (inactive); in [13], -0.113 (inactive); in experiment [14] it was 0.209 (inactive).
Regarding `COCCNC(=O)OCC1CCCC2(CC(OC(=O)NCc3ccc4c(c3)OCO4)CC(CCC(=O)N[C@@H](C)C(=O)OC)O2)O1` (stereo not given in full), the composite z-score in experiment [1] was 0.721; in [2] it was 0.885; in [3], 0.136; in experiment [4], 0.592; in experiment [5] it was 0.752; in experiment [6] it was 1.13. Also, the composite z-score is 1.3 with Lefty1; 0.139 in experiment [8]; -0.0558 in experiment [10]; 0.303 in experiment [15]; -0.205 in [16]; 0.308 in the experiment with Torsin-1A (Homo sapiens) [17]. For the same molecule, the figures for the composite z-score (with Torsin-1A (Homo sapiens) [18]; in experiment [19]) were 0.551 and 1.5, respectively. For the same molecule, the z-score was -0.397 in experiment [7]; 0.89 (inactive) in experiment [9]; -0.773 (inactive) in [11]; -0.0785 (inactive) in experiment [12]; -0.0755 (inactive) in experiment [13]; 0.468 (inactive) in experiment [14].
Consider `CCCNC(=O)OC[C@H]1O[C@H](CCON=C(C)CCC(=O)OC[C@H]2O[C@H](c3ccccc3)C=C[C@@H]2Oc2ccc(OC)cc2)C=C[C@@H]1Oc1ccc(OC)cc1`, for which the composite z-score was 2.6 in experiment [1]; -1.45 in experiment [2]; -0.447 in [3]; -0.467 in [4]; -0.342 in experiment [5]; -0.273 in experiment [6]. The composite z-score in the experiment with Lefty1 is 0.171; in [8], 0.619; in experiment [10], -0.109; in experiment [15] it was 0.728; in [16] it was -0.125; in the experiment with Torsin-1A (Homo sapiens) [17], -0.694. Further, the composite z-score is -0.243 in the experiment with Torsin-1A (Homo sapiens) [18] and -0.137 in experiment [19]. In addition, the z-score was 0.424 in experiment [7]; 1 (inactive) in [9]; -1.13 (inactive) in experiment [11]; -0.665 (inactive) in [12]; -0.478 (inactive) in [13]; 0.913 (inactive) in experiment [14].
In the case of `O=C1CCCC=C1C(O)CCOC(c1ccccc1)(c1ccccc1)c1ccccc1` (stereo not given), the composite z-score in experiment [1] was -0.545; in experiment [2], -0.228; in experiment [3] it was -0.0057; in experiment [4], -0.302; in experiment [5], 0.0573; in experiment [6], 0.058. In addition, the composite z-score was 0.458 in the experiment with Lefty1; -0.129 in [8]; -0.263 in experiment [10]; -0.328 in experiment [15]; -0.128 in [16]; -0.981 in the experiment with Torsin-1A (Homo sapiens) [17]. In addition, the composite z-score with Torsin-1A (Homo sapiens) [18] was -0.0854; in [19] it was 0.489. The z-score in [7] was -0.228; in experiment [9], -0.395 (inactive); in [11] it was -1.32 (inactive); in [12], 1.33 (inactive); in experiment [13] it was -0.344 (inactive); in experiment [14], 1.57 (inactive).
Turning to `COCOc1ccc(Br)cc1C(=O)[C@@H]1O[C@H]1c1cccc(OC)c1`, the composite z-score is -0.183 in experiment [1]; 0.513 in experiment [2]; 0.0147 in [3]; 0.488 in experiment [4]; 0.339 in experiment [5]; -0.0753 in [6]. The composite z-score was 0.346 with Lefty1; 0.432 in experiment [8]; -0.202 in experiment [10]; 0.015 in [15]; -0.149 in experiment [16]; 0.736 with Torsin-1A (Homo sapiens) [17]. In addition, the composite z-score came out at 0.437 in the experiment with Torsin-1A (Homo sapiens) [18] and 0.349 in experiment [19]. Further, the z-score in experiment [7] was 1.1; in experiment [9], -0.54 (inactive); in [11], -1.97 (inactive); in experiment [12], 0.64 (inactive); in experiment [13], 1.2 (inactive); in experiment [14] it was -0.37 (inactive).
